According to the supplement of paper PMC10127200:
“And” between values parts separate entries of the source, which are not always exact repeats. Equal entries are not always repeated. Structures can show the parent of a compound that is named as a salt.

system: OVCAR4; experiment: Euclidean distance of Cell Painting phenotypic profile (signed KS, 77 features) to DMSO centroid (dimensionless distance); 5 or 10 uM (library dependent); higher = stronger phenotypic change vs DMSO (phenoactivity); details: 48 h
How it was run: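 Phenoactivity is defined as the Euclidean distance from a compound profile to the median vehicle profile. Each profile comprised 77 Harmony features, scored as signed Kolmogorov-Smirnov statistics versus same-plate vehicle wells, then plate-position corrected, correlation-weighted and replicate-averaged at the top dose. Five cancer lines and one healthy fibroblast line were exposed to library compounds for 48 h at 10 or 5 uM (0.1% DMSO final).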

Compound | Euclidean distance
OCC1OC(OC2OC(CO)C(O)C(O)C2O)C(O)C(O)C1O [D-(+)-Trehalose Anhydrous] | 0.855
CONC(=O)Nc1ccc(-c2sc3c(c2CN(C)C)c(=O)n(-c2ccc(OC)nn2)c(=O)n3Cc2c(F)cccc2F)cc1 [Relugolix] | 1.3
CN1CCN(CCCN2c3ccccc3Sc3ccc(Cl)cc32)CC1 [Prochlorperazine dimaleate salt] | 1.67
C[C@@H]1CCN(C(=O)CC#N)C[C@@H]1N(C)c1ncnc2[nH]ccc12 | 0.908 and 0.677
C[C@H]1CN(C[C@H](Cc2ccccc2)C(=O)NCC(=O)O)CC[C@@]1(C)c1cccc(O)c1 [Alvimopan dihydrate] | 0.96
COc1ccccc1OCC(O)COC(N)=O (centres undefined) [Methocarbamol] | 0.907
NC1=N[C@@]2(c3cc(NC(=O)c4ccc(F)cn4)ccc3F)COC[C@H]2CS1 | 1.05
O=c1c(O)c(-c2ccc(O)cc2)oc2cc(O)cc(O)c12 [Kaempferol] | 1.45
COc1cc2c(cc1-c1c(C)noc1C)ncc1[nH]c(=O)n([C@H](C)c3ccccn3)c12 | 2.03
O=c1[nH]c(=O)n([C@H]2C[C@H](O)[C@@H](CO)O2)cc1/C=C/Br [Brivudine] | 0.962
C[C@]1(c2nc3c(C(N)=O)cccc3[nH]2)CCCN1 [Veliparib (ABT-888)] | 1.16
COc1cc2nccc(Oc3ccc(NC(=O)C4(C(=O)Nc5ccc(F)cc5)CC4)cc3)c2cc1OC | 3.08
CN1CCN(C(=O)c2cc3cc(Cl)ccc3[nH]2)CC1 | 1.17
CCCCC(CC)COC(=O)CC(C(=O)OCC(CC)CCCC)S(=O)(=O)O (centres undefined) [Docusate Sodium] | 1.25
O=C(O)Cc1ccccc1Nc1c(Cl)cccc1Cl [Diclofenac acid] | 0.711
COc1ccccc1N1CCN(CC(O)COc2cccc3ccccc23)CC1 (centres undefined) [Naftopidil] | 0.99
CC(=O)OC1CC2CCC1(C)C2(C)C (centres undefined) [Bornyl acetate] | 1.29
CC(C)CCNc1ncccc1C(=O)N1CCN(Cc2ccccc2)CC1 | 0.631
C=C1C(=O)O[C@H]2[C@H]1CC/C(C)=C/CC[C@@]1(C)O[C@@H]21 [(-)-Parthenolide] | 1.16
COc1ccc(C(=O)c2ccccc2)c(O)c1 [Oxybenzone] | 1.32

Compound | Euclidean distance
N=C(NOCC(O)CN1CCCCC1)c1cccnc1 (centres undefined) | 1.05
N[C@@H]1CCCC[C@H]1N.O=C([O-])C(=O)[O-].[Pt+2] [Eloxatin] | 3.55
Cc1cc(C)c(/C=C2\C(=O)Nc3ccccc32)[nH]1 [Semaxanib (SU5416)] | 0.885
CCCSc1ccc2[nH]c(NC(=O)OC)nc2c1 [Albendazole] | 2.48
N[C@H](CO)C(=O)O [(R)-Serine] | 1.43
O=C(O)c1ccc(Nc2ncc3c(n2)-c2ccc(Cl)cc2C(c2c(F)cccc2F)=NC3)cc1 | 3.07
C/C=C\c1ccc(O)c(OC)c1 [Isoeugenol] | 0.903
C[C@H](NC(=O)[C@@H](O)c1cc(F)cc(F)c1)C(=O)N[C@@H]1C(=O)N(C)c2ccccc2-c2ccccc21 | 1.42
CS(=O)(=O)c1ccc(C(=O)Nc2ccc(Cl)c(-c3ccccn3)c2)c(Cl)c1 [Vismodegib (GDC-0449)] | 0.924
CCc1cc2c(cc1N1CCC(N3CCOCC3)CC1)C(C)(C)c1[nH]c3cc(C#N)ccc3c1C2=O | 1.01
CCC(C)(C)c1ccc(CC(C)CN2C[C@@H](C)O[C@@H](C)C2)cc1 (some centres undefined) [Amorolfine HCl] | 0.693
COc1cc(Nc2ncc3c(n2)-c2ccc(Cl)cc2C(c2c(F)cccc2OC)=NC3)ccc1C(=O)O [Alisertib (MLN8237)] | 2.8
Cc1ccc(NC(=O)C2(c3ccc4c(c3)OC(F)(F)O4)CC2)nc1-c1cccc(C(=O)O)c1 [VX-809 (Lumacaftor)] | 1.02
COc1c(-c2ccc3cc(NS(C)(=O)=O)ccc3c2)cc(-n2ccc(=O)[nH]c2=O)cc1C(C)(C)C [Dasabuvir(ABT-333)] | 1.42
CCCCOc1ccc(CC(=O)NO)cc1 [Bufexamac] | 1.39
CC(C)c1nc(CN(C)C(=O)N[C@@H](CCN2CCOCC2)C(=O)N[C@H](CC[C@H](Cc2ccccc2)NC(=O)OCc2cncs2)Cc2ccccc2)cs1 [Cobicistat (GS-9350)] | 1.96
CNS(=O)(=O)CCc1ccc2[nH]cc(C3CCN(C)CC3)c2c1 [Naratriptan] | 1.33
C=CC(=O)Nc1cccc(Nc2nc(Nc3ccc(OCCOC)cc3)ncc2F)c1 [Spebrutinib (CC-292. AVL-292)] | 2.96
C[C@@H](N)[C@H]1CC[C@H](C(=O)Nc2ccncc2)CC1 | 3.15
